Measurements: the supplement of paper PMC3334620
Whole data set: some 33,000 sequences, median “E-score (-0.5 to 0.5)” near -0.043, cut for the highest 2% near 0.37. Only a selection was taken, and the highest values are over-represented in it overall.

Molecular target: T1, Upc2 (UniProt Q12151)
T1 sequence: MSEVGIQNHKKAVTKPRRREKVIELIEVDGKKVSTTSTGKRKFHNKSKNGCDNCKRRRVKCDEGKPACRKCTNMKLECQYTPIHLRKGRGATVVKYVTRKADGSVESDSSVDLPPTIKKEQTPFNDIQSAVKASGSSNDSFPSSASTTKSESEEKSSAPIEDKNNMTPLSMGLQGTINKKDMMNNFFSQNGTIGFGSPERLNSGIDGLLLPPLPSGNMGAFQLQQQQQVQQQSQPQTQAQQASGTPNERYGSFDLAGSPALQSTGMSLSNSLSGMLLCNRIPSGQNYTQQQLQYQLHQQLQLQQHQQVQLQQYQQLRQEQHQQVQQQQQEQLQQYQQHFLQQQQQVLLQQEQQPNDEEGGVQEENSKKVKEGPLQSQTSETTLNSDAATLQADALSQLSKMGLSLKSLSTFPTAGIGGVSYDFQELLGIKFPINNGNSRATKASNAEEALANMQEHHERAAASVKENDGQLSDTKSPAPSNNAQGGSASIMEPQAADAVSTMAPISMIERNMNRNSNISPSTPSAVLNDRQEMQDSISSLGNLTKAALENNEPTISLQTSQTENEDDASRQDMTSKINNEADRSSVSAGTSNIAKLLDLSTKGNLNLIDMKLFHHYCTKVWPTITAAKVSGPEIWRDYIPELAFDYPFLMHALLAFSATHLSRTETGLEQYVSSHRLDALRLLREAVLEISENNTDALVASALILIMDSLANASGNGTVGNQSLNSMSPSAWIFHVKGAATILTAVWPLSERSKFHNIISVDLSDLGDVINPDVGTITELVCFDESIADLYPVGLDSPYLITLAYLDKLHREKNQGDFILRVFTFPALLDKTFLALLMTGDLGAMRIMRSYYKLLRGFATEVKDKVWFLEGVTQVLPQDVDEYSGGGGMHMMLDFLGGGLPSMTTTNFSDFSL
Assay: PBM E-score (8-mer binding enrichment) (E-score (-0.5 to 0.5)); higher = stronger / more preferred TF binding
Details: protein concentration: 200 nM; construct: GST-full length
In short: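 Each ungapped eight-base word and its reverse complement, pooled, received an E-score from the Universal PBM Analysis Suite. Underlying scans, normalised with masliner, recorded fluorescent anti-GST bound to GST-tagged yeast transcription factors. These were applied at about 100-200 nM to universal all-10-mer Agilent arrays double-stranded by primer extension.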

Sequence	PBM E-score
AACGAAGT	0.415
ATTAACGA	0.424
GCGTACAA	0.324
GGTCTGTA	0.0803
GAACGACA	0.437
GGTAAAGA	0.0863
ATTTATAC	0.41
CAGAATTA	-0.0215
CCGAACGA	0.384
GACGAATA	0.0289
CAATACGG	0.196
CGTCTATA	0.0202
AGGTATAA	0.198
CCGTAAAC	0.396
CGCTAGAC	-0.0752
AGTCGTCG	0.0489
CTTCTCGA	-0.187
CCGAAAAA	0.0605
CGATTCGA	0.0594
CATTCGCA	0.0275
GTGCCAAC	-0.0672
AGTAAAAG	0.168
AAGACTTG	-0.00965
ATCGAGGG	-0.0211
AGCCATAT	0.0338

Sequence	PBM E-score
ACCCTGGA	-0.0506
CGTTGTTA	0.0821
CGCCTGTA	-0.0476
AACGAACA	0.426
ATGGTACG	0.388
AGACGATG	0.0313
GGCGTTTA	0.378
ACGACGTG	0.351
AGCTGCAT	-0.108
ATGTATAA	0.0845
CGGATACG	0.408
CGCGTATA	0.451
TTGACCAA	-0.179
GCACGGAA	-0.15
CGTCGTAA	0.457
GCTTCACA	-0.124
CGTTCAGA	0.372
CGAACGAA	0.398
TAACGTTA	0.102
ATAGGCGG	-0.0532
CGTACCTC	0.361
CACAGGGA	-0.233
AACGTTCA	0.212
AATCGCAA	0.0942
CGGACGAC	-0.21

Sequence	PBM E-score
CTACGGTC	0.109
ACGAGGAT	0.355
ATCAGAGA	-0.167
ACGTATAT	0.404
CTTCGCTC	0.208
GCGAGGCC	0.2
CGTAAAAG	0.405
ATACGCAA	0.37
AGCGCTTG	-0.188
CCTCGTGA	0.168
GCTCGCTA	0.196
AGATTGCT	-0.117
GCGTATAC	0.454
AGTGTACA	-0.0815
ATAATTGC	-0.037
GGTTGTAC	0.154
ATTATACG	0.482
ATGTACGC	0.187
ACGACAGT	0.37
CGTATACC	0.472
ATCGAAGC	-0.00965
AACGCTAT	0.0885
CAAGCGAC	0.169
CTCTTGCC	-0.16
ATGGTCTG	-0.129

Sequence	PBM E-score
TCAGATGA	-0.197
TAGTACCA	-0.148
AAACGAGG	0.481
ACCGATCT	-0.0555
AACTCGTG	0.178
CGATACGC	0.267
CCATACAA	-0.09
AGTATACG	0.455
CATACGCG	0.313
TACGAGGA	0.464
ATCTGAAG	-0.202
ACTTCGTA	0.429
TAACGACA	0.381
ACGACACG	0.295
AGTCTATC	-0.159
ACCCTCTG	-0.236
GCACGATA	-0.0168
CAGATTGG	-0.303
TAGCTAAA	0.119
CTCTGTCC	-0.116
AGCGAACT	0.0961
CGTCGTCC	-0.154
ATCTCGTG	0.124
TAATACTA	0.105
GAGTCGCA	0.0248

Sequence	PBM E-score
ATCGATCC	-0.00332
GACGAGAA	0.0864
ACAGATTA	-0.111
ATCTGGTA	0.044
AACTATCA	0.134
AGTTCAGA	-0.0704
ACGTATAG	0.433
CACGATCG	0.125
CTATATAC	0.358
CCGTTTTA	0.118
ATGGGCCC	-0.0858
ACATTTTA	0.187
CTCCCAAA	-0.0646
CTCACGAA	0.0214
ATTTTTCG	0.0906
GATCGATC	-0.03
CTCATACC	0.051
ACCAGTGG	-0.247
AATCGAGC	0.286
ATTACGAC	0.348
ATACGATC	0.465
CGTATGGC	0.413
ACGAGAAT	0.396
CGTCGTGA	0.127
AGTCGTTA	0.317

Sequence	PBM E-score
CAGCTATA	0.0617
ACTGCAGG	-0.156
ACAAGCCC	-0.1
CCCCAAGG	-0.378
AGAACGAA	0.376
GAAACGCC	0.0519
TCATACGA	0.469
TAAGAAGA	0.11
CTTAAAAG	-0.0494
CATTGCGA	-0.0248
ACTCGCCC	-0.205
TAACTCGA	0.109
AACGATGC	0.352
ATCGTACG	0.435
AGACGATC	-0.0293
CGTACGGC	0.381
CTTCATAA	-0.121
CGACCCTC	0.0606
AACGAACC	0.427
ATCTTACA	0.0167
AGCCAACA	-0.098
ATTCGTAA	0.399
GCCGTAAC	0.225
ACACGAGA	0.244
AAAGGTGT	0.0174

Sequence	PBM E-score
ATCGATCA	0.0619
AGACGAAA	0.196
CAATCGTC	-0.144
CACGAGCC	0.0758
GTGTCGTA	0.44
GCCAACGC	-0.0104
ACGAAAGG	0.32
ACATCGTA	0.425
CTAGCTTC	-0.105
ACACGAGT	0.162
GAAAAACC	-0.037
ACGAAACG	0.403
AAGAGGCT	-0.257
CTTTTATC	0.00372
AACTGGTG	-0.163
CACTTCAA	-0.0335
AGCGGGTC	-0.0751
CCTACTCC	-0.318
GCCTTGAA	-0.189
GTCCGAGA	0.205
GAACGAAC	0.441
TCGCATCA	0.209
